Source: ChEMBL document CHEMBL4513216, “Probing the Open Global Health Chemical Diversity Library for Multistage-Active Starting Points for Next-Generation Antimalarials” (ACS Infect Dis, 2020)
Hit rate of the full screen: of about 69,000 compounds, about 8,600 (12%) showed an effect of 50% or more. The sample holds strong results, similar compounds and a random draw of the others, so the mix is not that of the screen.

system: Plasmodium berghei; experiment: Screen against P. berghei liver stage (PbLuc), transformed with Luciferase, at 10uM; type: functional, HepG2; conditions: tested at 10 uM

Row | SMILES | INHIBITION [%]
1 | O=C(c1ccnnc1)N1CCC2(CC1)CC(N1CCOCC1)C2 | 27.4
2 | O=C(O)c1ccccc1CN1CCC(c2ccnc3ccnn23)CC1 | -9.32
3 | Cc1noc(C)c1-c1ccc(C2CCCN2C(=O)c2cccnc2)nc1 (centres undefined) | -5.71
4 | CC(C)[C@@H]1CN(S(=O)(=O)Cc2ccccc2)C[C@H]1NS(=O)(=O)N(C)C | 32.7
5 | CN(Cc1nc(CC2CC2)no1)CC1COc2ccccc2O1 (centres undefined) | 29.6
6 | Cc1ccccc1-c1noc(CN2CCc3nn(C)c(=O)cc3C2)n1 | 7.08
7 | CC1(C)Cc2ccc(C(=O)NC3CCS(=O)(=O)C3)c(O)c2O1 (centres undefined) | 36.8
8 | CN(C)C(=O)C1CN(Cc2ccsc2)Cc2ccnn2C1 (centres undefined) | 52.6
9 | COCCC1COC2(CCN(C(=O)c3cccn3C)CC2)C1 (centres undefined) | 20.6
10 | CCOC(=O)N1CCN(C(=O)c2snnc2-c2ccccc2)CC1 | -7.27
11 | CCOC(=O)c1cc2n(n1)CCCO2 | 57.6
12 | COC(=O)Cn1c(=O)[nH]c2cn(-c3ccccc3)c(=O)n21 | -4.56
13 | Cc1cc(NC(=O)c2ccccc2Br)n(C)n1 | 53.2
14 | CC(C)(C)c1n[nH]c(C2CN(C(=O)c3cc(C4CC4)[nH]n3)CCO2)n1 (centres undefined) | -21.2
15 | CN1CCN(C2CCN(Cc3cn4ccccc4n3)CC2)C1=O | -22.3
16 | CN(Cc1ccccc1)CC(C)(C)NC(=O)c1cnccn1 | 64.5
17 | O=S(=O)(C1CC1)N1CCc2onc(COc3ccccn3)c2C1 | 61.5
18 | Cc1csc(N2CCN(Cc3ccccn3)CC2)n1 | 34.2
19 | Cc1noc(C)c1CN1CCC2(CC1)C(c1ccccc1)CC(=O)N2C (centres undefined) | 42.1
20 | Cc1nc(C2CCCN2C(=O)COCc2ccccc2)no1 (centres undefined) | 7.27
21 | Cc1cnn(CC2CN(Cc3nc(C)no3)CCO2)c1 (centres undefined) | 4.71
22 | Clc1ccccc1CN1CCc2nc(C3CCCNC3)ncc2C1 (centres undefined) | 6.32
23 | Cc1n[nH]cc1CNC(=O)Nc1cccc(OCC(F)(F)F)c1 | 60.3

Row | SMILES | INHIBITION [%]
24 | COc1ccc(OC)c2c(C)cc(N(C)CCCO)nc12 | 51.1
25 | O=C(NCc1ccc(F)cc1)NCC(O)(c1ccco1)C1CC1 (centres undefined) | 66.9
26 | CCn1cc(CNCC(c2ccc(Cl)cc2)n2cccn2)cn1 (centres undefined) | 3.58
27 | COC(C(=O)NC1CC1)c1ccccc1 (centres undefined) | -35.9
28 | Cc1nc(CNC2CCCN(c3cccnn3)C2)no1 (centres undefined) | 26.5
29 | N#Cc1ccc(CN2C(=O)c3ccccc3CS2(=O)=O)c(F)c1 | 15.2
30 | Cc1ccc(CN2CC[C@H]3CO[C@H](CN(C)C)[C@H]3C2)o1 | 53.9
31 | CCCOc1ncccc1CNc1nnc(C)c(C)c1C#N | 41.15
32 | COCCN1C=NC2(CCC(C(=O)Nc3ccc(C)cc3)CC2)C1=O (centres undefined) | 63.5
33 | CN(C)[C@@H]1COC[C@@H]2CN(Cc3ccc4c(c3)OCO4)C[C@@H]21 | -13.7
34 | CC(=O)NCC(=O)N1CCOCC(Cc2ccc3c(ccn3C)c2)C1 (centres undefined) | -2.995
35 | CCN(CC)C(CNS(=O)(=O)c1ccc(C(C)=O)cc1)c1ccco1 (centres undefined) | 26.4
36 | CN(C)c1ncc(-c2ccc(C(N)=O)cc2)c(C2CNCCO2)n1 (centres undefined) | -28.9
37 | O=C1CCCC2=Nc3nonc3NC(c3cc(Cl)ccc3F)C12 (centres undefined) | 76.8
38 | CN(C)C(=O)N1CC2(CCN(S(=O)(=O)C3CC3)CC2)c2ccccc21 | 38.2
39 | CC(C)=CCCC(C)CN1CCC(n2cc(C(C)(C)O)nn2)CC1 (centres undefined) | -94.3
40 | O=C(Cc1ccccn1)N1CCC(O)(Cn2ccc3ccncc32)CC1 | -21.4
41 | CN(Cc1cc2cc(F)ccc2[nH]1)C(=O)C1CC(=O)N(C2CCCC2)C1 (centres undefined) | 26.5
42 | O=C(O)c1ccc2[nH]cc(CN3CCOCC3)c2c1 | -9.76
43 | O=C(NCCO)NCC(c1ccccc1)N1CCc2sccc2C1 (centres undefined) | 5.91
44 | COc1ccc(C(=O)NC2CC2)c(OC2CCN(CCCSC)CC2)c1 | 60.3
45 | Cc1ccc(CC(=O)N2CCCC(n3ccnc3C(C)C)C2)cn1 (centres undefined) | -9.19
46 | Cc1nc(C2CCN(C(=O)c3ccnn3C)CC2)c2sccn12 | 15.9

Row | SMILES | INHIBITION [%]
47 | Cn1ccnc1N1CCN(C(=O)Cc2ccc(F)cc2)CC1 | 0
48 | O=C(CCc1ccncc1)NCCOc1ncc(Cl)cc1Cl | 3.87
49 | CN(C(=O)NCc1nccn1CCc1ccccc1)C1CCC1 | -4.63
50 | Cc1nc(N2CCC(C(O)c3nccn3C)CC2)c2nc(C)oc2n1 (centres undefined) | 42.1
51 | Cc1cc(C(=O)N2CC[C@@H](N(C)C)[C@@H]2Cc2ccccc2)no1 | -2.35
52 | Cc1cccc(N2CCCC3(C2)CN(S(=O)(=O)C2CC2)CCO3)c1 (centres undefined) | 20.1
53 | CCN1CCOC(CNCc2ccc(C)s2)C1 (centres undefined) | 73.6
54 | Cc1noc(CC2CCN(Cc3ccc(CCC(C)(C)O)cc3)CC2)n1 | 40.2
55 | Cc1noc(C)c1CNCC1COCc2c(-c3ccsc3)nnn2C1 (centres undefined) | -57.1
56 | Cc1ccc(NC(=O)Cn2cc(I)cn2)cc1 | 23.2
57 | Cn1cc(NC(=O)c2cccc(Cl)c2)c(=O)n(C)c1=O | 56.1
58 | COCCCC1(CO)CCCN(C(=O)c2cnc3c(c2)CCCC3)C1 (centres undefined) | 35.9
59 | O=C(CC1C=CCC1)N1CCc2ncnc(NCc3ccon3)c2CC1 (centres undefined) | 34.5
60 | O=C(c1ccccc1)N1CC[C@H]2C[C@@H](c3nnc(C4CC4)o3)O[C@@H]2C1 | 38.5
61 | CC(C)n1cnc2c(N3CCCC3)nc(C3CCNCC3)cc21 | -3.52
62 | CCCC(C#N)NC(=O)c1cc(Br)c2c(c1)OCCO2 (centres undefined) | 60.5
63 | O=C(NC(c1ccccc1)c1cccnc1)C1CC1 (centres undefined) | 25.8
64 | CN1C(=O)CC(c2ccccc2)C12CCN(CCO)CC2 (centres undefined) | -63.9
65 | CCCC1c2cccn2CCN1C(=O)c1cc(CC)no1 (centres undefined) | 44.1
66 | O=C(NCC1CCOCC1)c1cc(-c2ccncc2)c2cnccc2n1 | 17.4
67 | COc1ccc(C2CCCN2C(=O)NCCn2ccnc2)cc1 (centres undefined) | 21.425
68 | O=C(c1ccncc1F)N1CC[C@@H]2CN(c3ncccn3)CCO[C@@H]2C1 | -1.55
69 | COc1cccc(C(=O)NS(=O)(=O)c2cncc(Br)c2)c1OC | 15.1
